# Measured values from PubChem BioAssay (NCATS).
# Calls of active or inactive are those of the source. A call without a number means that no potency is given here. Calls follow the shape of the dose curve; as a rule, active = well fitted inhibition curve with a large enough effect; inconclusive = small, poorly fitted or top-dose-only effect; inactive = no such curve, though single readings can be large or run the other way.
# Molecular target: Pyruvate kinase (Leishmania mexicana) (UniProt Q27686)
# Assay: qHTS Validation Assay for Inhibitors of Leishmania Mexicana Pyruvate Kinase (AID 945)
# Conditions: purified L. mexicana pyruvate kinase, enzyme activity, E451W mutant enzyme; series mostly up to 57.5 µM
# Description: NIH Molecular Libraries Screening Centers Network [MLSCN]
# NIH Chemical Genomics Center [NCGC]
# PI names: Malcom Walkinshaw, Hugh Morgan and Linda Gilmore
# University of Edinburgh, Edinburgh, UK
# Species of Leishmania are responsible for a wide spectrum of diseases throughout the tropics and subtropics, ranging from self-healing ulcers to highly disfiguring lesions and serious, often lethal visceral diseases, such as kala-azar. In Leishmania spp. it has been shown that both sugar uptake and gluconeogenesis are necessary to synthesize sufficient hexose-phosphate required for the production of glycoconjugates and the intracellular polysaccharide mannan which are essential for both replication and virulence of the parasites. Therefore, most of the enzymes participating in glycolysis and gluconeogenesis are expected to be essential (Naderer et al., 2006). The assay described here targets pyruvate kinase from Leishmania mexicania (LmPYK) that was obtained as a highly purified preparation from the University of Edinburgh (E451W mutant was provided). A 1536 well assay protocol was set up and validated by screening the LOPAC library in triplicate as an eight point concentration-titration series using the qHTS platform developed at the NCGC.
# NCGC Assay Protocol Summary:
# Three uL of substrate mix (final concentrations, 50 mM imidazole pH 7.2, 50 mM KCl, 7 mM MgCl2, 0.5 mM PEP, 0.1 mM ADP, 0.01% Tween 20, 0.05% BSA) was dispensed into white solid medium binding Greiner 1536 well plates. 23 nL of compound were delivered by a pin tool and 1 uL of enzyme mix (final concentration, 0.2 nM LmPYK, 50 mM imidazole pH 7.2, 0.05% BSA) was added. Plates were covered with stainless steel gasket-lined lids and incubated at room temperature for 1 hour. Two uL of detection and kinase stop mix (PKLight, Lonza) was added, and luminescence read by a ViewLux (Perkin Elmer) at 2 second exposure/plate using 2x binning. Controls on each plate were as follows: column 1, sixteen-point titration (1:2 dilutions) in duplicate the LmPK activator LOPAC-C8145 beginning at 57 uM final concentration; column 2, sixteen-point titration (1:2 dilutions) in duplicate activator LOPAC-S4063 beginning at 57 uM final concentration; column 3, column 4 DMSO only. Data were normalized to the neutral control (column 3).
# Potency is read from the fitted curve at half-maximal effect.
# Sequence of Pyruvate kinase (Leishmania mexicana) (Q27686 2-499 E452W): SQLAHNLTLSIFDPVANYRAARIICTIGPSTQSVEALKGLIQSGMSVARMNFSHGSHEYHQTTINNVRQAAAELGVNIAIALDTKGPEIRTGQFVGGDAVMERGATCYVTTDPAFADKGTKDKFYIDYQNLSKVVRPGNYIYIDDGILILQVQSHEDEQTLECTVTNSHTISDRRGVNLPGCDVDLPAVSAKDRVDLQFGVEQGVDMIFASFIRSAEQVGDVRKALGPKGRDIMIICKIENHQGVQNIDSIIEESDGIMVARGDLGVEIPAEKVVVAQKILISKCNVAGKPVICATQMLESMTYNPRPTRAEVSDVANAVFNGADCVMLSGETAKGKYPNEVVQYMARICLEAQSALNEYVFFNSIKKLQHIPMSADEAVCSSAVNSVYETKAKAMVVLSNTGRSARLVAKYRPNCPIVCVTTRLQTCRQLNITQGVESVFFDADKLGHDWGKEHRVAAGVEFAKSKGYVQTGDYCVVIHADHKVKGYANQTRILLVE
row,SMILES,Potency
1,CCCCCCCCCCCCCC(=O)O[C@H]1[C@@H](C)[C@@]2(O)[C@@H](C=C(CO)C[C@]3(O)C(=O)C(C)=C[C@@H]23)C2C(C)(C)[C@]21OC(C)=O (some centres not stated),inactive
2,CCCC[N+]1(C)[C@@H]2CC(OC(=O)[C@@H](CO)c3ccccc3)C[C@H]1[C@H]1O[C@H]12 (some centres not stated),inactive
3,CN[C@@H](C)[C@@H](O)c1ccccc1,10 µM (active)
4,CN1[C@@H]2CC[C@H]1CC(O[C@@H](c1ccccc1)c1ccccc1N)C2 (some centres not stated),inactive
5,CCN(CC)C(=O)N[C@H]1C[C@H]2c3cccc4[nH]cc(c34)C[C@@H]2N(C)C1,inactive
6,C=CCN1CC[C@@]23CCCC[C@@H]2[C@@H]1Cc1ccc(O)cc13,inactive
7,CC(C)(O)[C@H]1[C@H]2OC(=O)[C@@H]1[C@]1(O)C[C@H]3O[C@]34C(=O)O[C@H]2[C@]14C (tested in a mixture with another compound),inactive
8,CC[C@H](CO)NC(=O)[C@@H]1C=C2c3cccc4[nH]cc(c34)C[C@@H]2N(C)C1,inactive
9,C[N+]1(C)CCO[C@@](O)(c2ccc(-c3ccc([C@]4(O)C[N+](C)(C)CCO4)cc3)cc2)C1,inactive
10,C=CCN1C[C@@H](C)N([C@H](c2ccc(C(=O)N(CC)CC)cc2)c2cccc(OC)c2)C[C@H]1C,inactive
11,O=[N+]([O-])c1ccc(O[C@H]2O[C@@H](CO)[C@@H](O)[C@@H](O)[C@@H]2F)c([N+](=O)[O-])c1,inactive
12,CCCN1CCC[C@H](c2cccc(C#N)c2)C1,inactive
13,COc1ccc2c(c1)[C@]13CCCC[C@@H]1[C@H](C2)N(C)CC3,inactive
14,C[C@@H]1O[C@@H](O[C@H]2C[C@@H](O)[C@]3(CO)[C@@H]4[C@@H](O)C[C@]5(C)[C@H]([C@@H]6COC(=O)C6)CC[C@@]5(O)[C@H]4CC[C@@]3(O)C2)[C@H](O)[C@H](O)[C@@H]1O,inactive
15,Oc1ccc2c3c1O[C@@H]1[C@@H](O)CC[C@]4(O)[C@H](C2)N(CC2CCC2)CC[C@@]314,inactive
16,C[C@]12Cc3cn4c(nc3C=C1CC[C@H]1[C@@H]2CC[C@@]2(C)[C@H]1CC[C@@]2(O)C#N)nc1ccccc14,inactive
17,Oc1cc2c(cc1O)[C@H]1c3ccccc3CN[C@@H]1CC2,inactive
18,C/C=C(\C)C(=O)O[C@@H]1C(C)=C2[C@H]([C@@H]1OC(=O)CCCCCCC)[C@@](C)(OC(C)=O)C[C@@H](OC(=O)CCC)[C@@]1(O)[C@H]2OC(=O)[C@]1(C)O,inactive
19,Ic1ccccc1CN[C@@H]1C2CCN(CC2)[C@H]1C(c1ccccc1)c1ccccc1,inactive

row,SMILES,Potency
1,NC(=O)c1ccc(OC[C@H](O)CN2CC=C(c3ccc(F)cc3)CC2)cc1,inactive
2,CC(C)(C)NC[C@H](O)c1ccccc1Cl,inactive
3,C=CCN1CC[C@]23c4c5ccc(O)c4O[C@@H]2C(=O)CC[C@@]3(O)[C@H]1C5,inactive
4,CC(C)[C@@H]1NC(=O)[C@H](CCCCN)NC(=O)[C@H](Cc2c[nH]c3ccccc23)NC(=O)[C@H](Cc2ccc(O)cc2)NC(=O)[C@H](C)N(C)C(=O)[C@H](Cc2ccccc2)NC1=O,inactive
5,C[C@]1(C(=O)O)[C@@H]2CC[C@@H](O2)[C@@]1(C)C(=O)O,inactive
6,C[C@@H]1O[C@@H](O[C@H]2C[C@@H](O)[C@]3(CO)[C@@H]4[C@@H](O)C[C@]5(C)[C@H](C6=CC(=O)OC6)CC[C@@]5(O)[C@H]4CC[C@@]3(O)C2)[C@H](O)[C@H](O)[C@@H]1O,inactive
7,O[C@@H]1CCCC[C@H]1N1CCC(c2ccccc2)CC1,inactive
8,COC[C@H]1OC(=O)c2coc3c2[C@@]1(C)C1=C(C3=O)[C@H]2CCC(=O)[C@@]2(C)C[C@H]1OC(C)=O,inactive
9,C[C@@H](Cc1ccc2c(c1)OC(C(=O)O)(C(=O)O)O2)NC[C@H](O)c1cccc(Cl)c1,inactive
10,CC[C@H](CO)NC(=O)[C@@H]1C=C2c3cccc4c3c(cn4C)C[C@@H]2N(C)C1,inactive
11,N[C@@H]1CCc2cc(O)c(O)cc2C1,inactive
12,CCN1C[C@]2(C)CC[C@@H](O)[C@]34[C@@H]5CC6[C@@H](OC)C[C@@](O)([C@H]5[C@@H]6O)[C@@H](C[C@@H]23)[C@H]14,inactive
13,N[C@@H](Cc1cc(O)c(O)cc1O)C(=O)O,inactive
14,C[C@H](N)c1cccc(Cl)c1Cl,inactive
15,C[C@H](N[C@@H](C)CCc1ccccc1)[C@H](O)c1ccc(O)cc1,inactive
16,CCCN1CCc2cccc3c2[C@@H]1Cc1ccc(O)c(O)c1-3,inactive
17,C=CCN1CCc2cccc3c2[C@@H]1Cc1ccc(O)c(O)c1-3,inactive
18,CC(C)n1cc2c3c(cccc31)[C@@H]1C[C@H](C(=O)O[C@@H](C)[C@H](C)O)CN(C)[C@H]1C2,inactive
